A word on the AC50: it is the concentration giving half of the maximal activity seen.

Calls of active or inactive are those of the source. How the source made its calls: active means hit-call score of the fitted dose curve at least 0.9, where 1 is the maximum; inactive means score below 0.9.

Common to all, as to conditions: mRNA level, 48 h; actives raise or lower the signal
Read-out in assay [1]: Cytochrome P450 (CYP2B6), CYP2B6 (gene 1555)
The experiment in a line: LTEA_HepaRG_CYP2B6: Life Technologies and Expression Analysis (LTEA) Assay for Cytochrome P450 (CYP2B6) using HepaRG (AID 2283481). A digest of the protocol: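 Using 48 h treatment of HepaRG cells in serum-free induction medium, concentrations spanned half-log steps from 100 uM in 0.5% DMSO vehicle. CYP2B6 mRNA induction or loss is scored by qRT-PCR against DMSO.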

Read-out in assay [2]: Cytochrome P450 2C19 (Homo sapiens) (UniProt P33261)
The experiment in a line: LTEA_HepaRG_CYP2C19: Life Technologies and Expression Analysis (LTEA) Assay for CYP2C19 using HepaRG (AID 2283482). Put shortly: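 Human HepaRG liver cells received test chemicals for 48 h (highest 100 uM, half-log dilutions in 0.5% DMSO). CYP2C19 mRNA induction or loss is read by multiplexed qRT-PCR and fitted in both directions versus vehicle.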

Read-out in another assay: CYP2C8 (gene 1558)
The experiment in a line: LTEA_HepaRG_CYP2C8: Life Technologies and Expression Analysis (LTEA) Assay for CYP2C8 using HepaRG (AID 2283483). Put shortly:
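CYP2C8 expression measured by TaqMan qRT-PCR and normalized to three housekeeping genes. HepaRG cultures were treated for 48 h with an eight-point half-log series topping at 100 uM, vehicle 0.5% DMSO, duplicates; fitted both directions against DMSO.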

Read-out in another assay: CYP2C9 (gene 1559)
The experiment in a line: LTEA_HepaRG_CYP2C9: Life Technologies and Expression Analysis (LTEA) Assay for CYP2C9 using HepaRG (AID 2283484). A digest of the protocol:
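CYP2C9 transcript level, quantified by TaqMan qRT-PCR against three housekeeping genes, was fitted bidirectionally relative to 0.5% DMSO. HepaRG cultures were treated 48 h, in duplicate, at eight half-log concentrations topping at 100 uM.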

Read-out in a further assay: CYP2E1 (gene 1571)
The experiment in a line: LTEA_HepaRG_CYP2E1: Life Technologies and Expression Analysis (LTEA) Assay for CYP2E1 using HepaRG (AID 2283485). A digest of the protocol: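 Assay uses 48 h exposure of HepaRG hepatic cells, eight concentrations to 100 uM. Expression of CYP2E1 is quantified by TaqMan qRT-PCR with ACTB, GAPDH and POLR2A normalization; curves fitted in both directions relative to vehicle.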

Read-out in the next assay: CYP4A11 (gene 1579)
The experiment in a line: LTEA_HepaRG_CYP4A11: Life Technologies and Expression Analysis (LTEA) Assay for CYP4A11 using HepaRG (AID 2283486). A digest of the protocol:
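Readout is CYP4A11 mRNA induction or suppression (qRT-PCR, ACTB/GAPDH/POLR2A normalization) in human HepaRG cells after 48 h chemical treatment, concentrations to 100 uM in 0.5% DMSO, fitted bidirectionally against vehicle.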

Read-out in assay [3]: Cytochrome P450 3A4 (Homo sapiens) (UniProt P08684)
The experiment in a line: LTEA_HepaRG_CYP3A4: Life Technologies and Expression Analysis (LTEA) Assay for CYP3A4 using HepaRG (AID 2283487). A digest of the protocol:
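Differentiated HepaRG cells in serum-free induction medium exposed in duplicate for 48 h to 8 half-log concentrations up to 100 uM in 0.5% DMSO. CYP3A4 mRNA measured by qRT-PCR normalized to ACTB, GAPDH and POLR2A; bidirectional fit versus DMSO.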

Read-out in assay [4]: DNA damage-inducible transcript 3 (DDIT3), DDIT3 (gene 1649)
The experiment in a line: LTEA_HepaRG_DDIT3: Life Technologies and Expression Analysis (LTEA) Assay for DNA damage-inducible transcript 3 (DDIT3) using HepaRG (AID 2283488). A digest of the protocol: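 Eight-point concentration-response (100 uM highest, half-log dilutions) in HepaRG, 48 h, duplicate wells. Endpoint: qRT-PCR mRNA, normalized (ACTB, GAPDH, POLR2A), bidirectional fitting with DMSO as baseline.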

Read-out in assay [5]: Pro-epidermal growth factor (Homo sapiens) (UniProt P01133)
The experiment in a line: LTEA_HepaRG_EGF: Life Technologies and Expression Analysis (LTEA) Assay for Epidermal growth factor (EGF) using HepaRG (AID 2283489). A digest of the protocol:
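EGF expression changes in human HepaRG cells are scored by bidirectional fitting relative to 0.5% DMSO controls. Chemicals are tested at eight half-log concentrations up to 100 uM for 48 h in serum-free induction medium.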

Read-out in assay [6]: Early growth response protein 1 (EGR1) transcription factor, EGR1 (gene 1958)
The experiment in a line: LTEA_HepaRG_EGR1: Life Technologies and Expression Analysis (LTEA) Assay for Early growth response protein 1 (EGR1) transcription factor using HepaRG (AID 2283490). A digest of the protocol:
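EGR1 transcript levels quantified by qRT-PCR (Fluidigm arrays) against three housekeeping genes after 48 h chemical exposure of HepaRG cells. Eight-point half-log series topping at 100 uM, 0.5% DMSO vehicle, analyzed for gain or loss.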

Read-out in assay [7]: Ezrin (EZR), EZR (gene 7430)
The experiment in a line: LTEA_HepaRG_EZR: Life Technologies and Expression Analysis (LTEA) Assay for Ezrin (EZR) using HepaRG (AID 2283491). A digest of the protocol: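 Differentiated human HepaRG cells, 48 h after plating, were exposed in serum-free induction medium for 48 hours to eight half-log concentrations up to 100 uM in 0.5% DMSO. EZR mRNA was measured by TaqMan qRT-PCR, normalized to ACTB, GAPDH and POLR2A, and fitted bidirectionally against DMSO.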

Read-out in assay [8]: Cytochrome P450 3A7 (Homo sapiens) (UniProt P24462)
The experiment in a line: LTEA_HepaRG_CYP3A7: Life Technologies and Expression Analysis (LTEA) Assay for CYP3A7 using HepaRG (AID 2283492). A digest of the protocol:
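Cells were thawed, plated, cultured 48 h, then treated for a further 48 h with chemicals (eight-point half-log series from 100 uM, 0.5% DMSO). RNA was isolated and CYP3A7 expression quantified by qRT-PCR normalised to ACTB, GAPDH and POLR2A.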

Read-out in another assay: CYP3A5 (gene 1577)
The experiment in a line: LTEA_HepaRG_CYP3A5: Life Technologies and Expression Analysis (LTEA) Assay for CYP3A5 using HepaRG (AID 2283493). A digest of the protocol:
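Readout was CYP3A5 mRNA by qRT-PCR. HepaRG cultures were exposed for 48 h in serum-free induction medium to chemicals at up to 100 uM, and responses were fitted in both directions relative to DMSO vehicle.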

Read-out in assay [9]: Fatty Acid-Binding Protein 1 (FABP1), FABP1 (gene 2168)
The experiment in a line: LTEA_HepaRG_FABP1: Life Technologies and Expression Analysis (LTEA) Assay for Fatty Acid-Binding Protein 1 (FABP1) using HepaRG (AID 2283494). A digest of the protocol:
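FABP1 expression by TaqMan qRT-PCR, normalised to three housekeeping genes, in HepaRG cells after 48 h chemical treatment. Eight-point half-log series topping at 100 uM in 0.5% DMSO, duplicates; gain or loss fitted relative to vehicle.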

Read-out in assay [10]: Cytochrome P450 4A22 (Homo sapiens) (UniProt Q5TCH4)
The experiment in a line: LTEA_HepaRG_CYP4A22: Life Technologies and Expression Analysis (LTEA) Assay for Cytochrome P450 4A22 (CYP4A22) using HepaRG (AID 2283495). A digest of the protocol: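 Cryopreserved HepaRG cells, plated and cultured 48 h, then switched to serum-free induction medium and treated 48 h (duplicates, up to 100 uM, half-log steps, 0.5% DMSO). Expression change of CYP4A22 was fitted bidirectionally against vehicle.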

Read-out in assay [11]: Cytochrome P450 7A1 (Homo sapiens) (UniProt P22680)
The experiment in a line: LTEA_HepaRG_CYP7A1: Life Technologies and Expression Analysis (LTEA) Assay for Cytochrome P450 7A1 (CYP7A1) using HepaRG (AID 2283496). Put shortly: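 Using 0.5% DMSO as vehicle and baseline, chemicals were tested in duplicate over an 8-point range from 100 uM on HepaRG cells for 48 h; qRT-PCR signals were normalised to ACTB, GAPDH and POLR2A.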

Read-out in assay [12]: Glutathione S-Transferase (GSTA2), GSTA2 (gene 2939)
The experiment in a line: LTEA_HepaRG_GSTA2: Life Technologies and Expression Analysis (LTEA) Assay for Glutathione S-Transferase (GSTA2) using HepaRG (AID 2283497). Put shortly: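 GSTA2 transcript levels came from Fluidigm TaqMan qRT-PCR normalized to three housekeeping genes, fitted in both directions against DMSO. HepaRG cultures received chemicals for 48 h in serum-free induction medium (0.5% DMSO), 8 half-log concentrations up to 100 uM, duplicate.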

Read-out in assay [13]: Glutamate-cysteine ligase catalytic (GCLC), GCLC (gene 2729)
The experiment in a line: LTEA_HepaRG_GCLC: Life Technologies and Expression Analysis (LTEA) Assay for Glutamate-cysteine ligase catalytic (GCLC) using HepaRG (AID 2283498). Put shortly: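 Expression by TaqMan qRT-PCR, normalized to three housekeeping genes (ACTB, GAPDH, POLR2A), with up- or down-regulation fitted against DMSO. HepaRG cells dosed in duplicate for 48 h with 8 half-log concentrations up to 100 uM, vehicle 0.5% DMSO.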

Read-out in assay [14]: growth arrest and DNA damage 45 (GADD45G), GADD45G (gene 10912)
The experiment in a line: LTEA_HepaRG_GADD45G: Life Technologies and Expression Analysis (LTEA) Assay for growth arrest and DNA damage 45 (GADD45G) using HepaRG (AID 2283499). A digest of the protocol: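 Human hepatic HepaRG line treated 48 h with chemicals (eight concentrations, half-log steps from 100 uM); transcript induction or repression of GADD45G scored by qRT-PCR versus DMSO vehicle.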

Read-out in assay [15]: Glutamate-cysteine ligase regulatory (GCLM), GCLM (gene 2730)
The experiment in a line: LTEA_HepaRG_GCLM: Life Technologies and Expression Analysis (LTEA) Assay for Glutamate-cysteine ligase regulatory (GCLM) using HepaRG (AID 2283500). A digest of the protocol:
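In this multiplexed HepaRG gene-expression assay, GCLM mRNA change after 48 h treatment (8 concentrations, max 100 uM) was scored against DMSO by bidirectional curve fitting.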

Chain of Cytochrome P450 2C19 (Homo sapiens) (P33261 whole entry, looked up): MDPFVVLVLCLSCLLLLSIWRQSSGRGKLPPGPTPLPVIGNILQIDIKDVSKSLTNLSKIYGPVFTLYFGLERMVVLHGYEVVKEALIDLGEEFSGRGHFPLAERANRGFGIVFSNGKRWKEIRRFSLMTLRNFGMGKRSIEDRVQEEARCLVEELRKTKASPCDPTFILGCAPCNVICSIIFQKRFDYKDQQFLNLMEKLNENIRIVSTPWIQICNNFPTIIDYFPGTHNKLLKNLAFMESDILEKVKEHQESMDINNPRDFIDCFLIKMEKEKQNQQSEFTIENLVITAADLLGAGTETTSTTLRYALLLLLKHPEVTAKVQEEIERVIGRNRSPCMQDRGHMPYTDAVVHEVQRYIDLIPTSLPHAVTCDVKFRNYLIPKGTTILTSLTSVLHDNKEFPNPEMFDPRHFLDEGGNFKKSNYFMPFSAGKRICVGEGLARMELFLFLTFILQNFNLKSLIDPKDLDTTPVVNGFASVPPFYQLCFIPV
Chain of Cytochrome P450 3A7 (Homo sapiens) (P24462 whole entry, looked up): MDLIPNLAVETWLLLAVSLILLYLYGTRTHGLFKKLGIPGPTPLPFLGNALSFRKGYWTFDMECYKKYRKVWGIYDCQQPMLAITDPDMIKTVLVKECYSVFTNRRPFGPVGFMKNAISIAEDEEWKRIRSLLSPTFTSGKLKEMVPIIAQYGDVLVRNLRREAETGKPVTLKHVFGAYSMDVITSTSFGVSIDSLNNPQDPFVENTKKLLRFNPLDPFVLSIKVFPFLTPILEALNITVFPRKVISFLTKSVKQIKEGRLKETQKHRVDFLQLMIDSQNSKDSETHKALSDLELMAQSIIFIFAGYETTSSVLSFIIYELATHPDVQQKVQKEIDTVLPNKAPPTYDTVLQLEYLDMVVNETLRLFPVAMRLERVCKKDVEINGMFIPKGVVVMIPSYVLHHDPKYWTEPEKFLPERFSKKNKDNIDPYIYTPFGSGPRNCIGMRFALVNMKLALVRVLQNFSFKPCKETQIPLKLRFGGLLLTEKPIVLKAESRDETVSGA
Chain of Cytochrome P450 3A4 (Homo sapiens) (P08684 whole entry, looked up): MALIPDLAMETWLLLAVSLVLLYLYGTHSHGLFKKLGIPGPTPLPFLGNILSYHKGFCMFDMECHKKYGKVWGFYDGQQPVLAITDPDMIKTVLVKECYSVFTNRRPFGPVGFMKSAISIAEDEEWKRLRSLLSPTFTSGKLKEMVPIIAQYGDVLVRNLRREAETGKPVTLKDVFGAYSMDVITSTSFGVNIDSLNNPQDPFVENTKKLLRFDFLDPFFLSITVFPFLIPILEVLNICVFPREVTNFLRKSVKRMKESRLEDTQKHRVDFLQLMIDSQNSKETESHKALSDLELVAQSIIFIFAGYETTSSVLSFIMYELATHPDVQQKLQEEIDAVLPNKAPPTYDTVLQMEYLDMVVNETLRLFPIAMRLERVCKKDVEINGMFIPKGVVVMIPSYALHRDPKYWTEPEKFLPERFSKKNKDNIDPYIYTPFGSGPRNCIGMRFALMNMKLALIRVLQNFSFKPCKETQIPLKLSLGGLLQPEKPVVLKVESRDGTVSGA

In the case of `N#CC(Br)(Br)C(N)=O`, the call (in assay [1]; in assay [2]; with CYP2C8 (gene 1558); with CYP2C9 (gene 1559); in the assay with CYP2E1 (gene 1571); in the assay with CYP4A11 (gene 1579)) was inactive. Moreover, the call in assay [3], in assay [4], in assay [5], in assay [6], in assay [7] and in assay [8] was inactive. The compound was classed as inactive (with CYP3A5 (gene 1577); in assay [9]; in assay [10]; in [11]; in assay [12]; in assay [13]). For the same compound, the result in [14] was inactive.

As to `Brc1ccc(Oc2ccccc2)cc1`, in assay [1], the AC50 was 78.1 µM (active). Besides, the result (in assay [2]; with CYP2C8 (gene 1558); with CYP2C9 (gene 1559); in the assay with CYP2E1 (gene 1571); in the assay with CYP4A11 (gene 1579); in [3]) was inactive. Moreover, the compound was called inactive in assay [4], in assay [5], in assay [6], in assay [7], in assay [8] and in assay [9]. In addition, the outcome in [10], in assay [11], in [12], in assay [13] and in [14] was inactive.

Take `Cc1ccc([N+](=O)[O-])cc1`: the AC50 in assay [1] is 0.744 µM (active); in [2] it was 1.87 µM (active); with CYP2E1 (gene 1571), 20.2 µM (active); in the assay with CYP4A11 (gene 1579), 1.58 µM (active); in assay [3], 1.39 µM (active); in assay [9], 10 µM (active). Besides, the AC50 in assay [11] is 17.3 µM (active). Also, the outcome (in the assay with CYP2C8 (gene 1558); with CYP2C9 (gene 1559); in assay [4]; in assay [5]; in assay [6]; in assay [7]) was inactive. The call in [8], in [10], in [12], in assay [13] and in [14] was inactive.

In the case of `CN(C)c1ccccc1`, the AC50 in [1] is 33.4 µM (active). Also, the result (in assay [2]; with CYP2C8 (gene 1558); in the assay with CYP2C9 (gene 1559); with CYP2E1 (gene 1571); with CYP4A11 (gene 1579); in assay [3]) was inactive. In addition, the result in assay [4], in [5], in assay [6], in assay [7], in [8] and in assay [9] was inactive. Further, the compound was called inactive in [10], in [11], in assay [12], in [13], in assay [14] and in [15].

Source of the values: PubChem BioAssay (EPA / NIEHS).
